Assay [1] can be described thus: APR_HepG2_NuclearSize_72hr: Apredica 72-hour HepG2 Assay for Nuclear Size (AID 2282925). To be noted: high-content imaging, actives raise or lower the signal. In outline:
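HepG2 cells were exposed to compounds at ten concentrations from 0.39 to 200 uM (duplicate, 0.5% DMSO final) for 72 hr. After fixation in 3.7% formaldehyde, nuclei were stained with Hoechst 33342 (2 ug/mL) and imaged at 20x.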

Assay [2] is described as follows: ATG_CRE_CIS: Attagene CIS-FACTORIAL HepG2 Assay for human cAMP Responsive Element (CRE) binding protein 3 (AID 2282926). The conditions noted are these: HepG2 CRE cis-reporter, Attagene multiplexed mRNA; actives raise or lower the signal. In outline: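 HepG2 cells transiently transfected with cis-element-driven multiple reporter transcription units; CRE reporter mRNA measured 24 h after dosing by RT-PCR, 6-FAM labelling, HpaI digestion and capillary electrophoresis. Bidirectional fit versus DMSO baseline.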

The target of assay [3] is CCAAT/enhancer-binding protein beta (Homo sapiens) (UniProt P17676). As to the kind of experiment: ATG_C_EBP_CIS: Attagene CIS-FACTORIAL HepG2 Assay for human CCAAT/Enhancer Binding Protein (C/EBP) beta (AID 2282927). The conditions noted are these: HepG2 Attagene cis-factorial transcription factor reporter; actives raise or lower the signal. The method in brief:
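RT-PCR/capillary electrophoresis fluorescence of reporter mRNA, 24 h post-dose, in HepG2 cells carrying transfected cis-promoter reporter units. Bidirectional curve fitting against DMSO baseline captures gain or loss of signal.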

The nature of assay [4]: ATG_CMV_CIS: Attagene CIS-FACTORIAL HepG2 Assay for human CMV (Internal Marker) (AID 2282928).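 Note: endpoint acts as a background internal control marker rather than a target.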 The conditions noted are these: HepG2 CMV promoter reporter, transcription factor profiling; actives raise or lower the signal. In outline:
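CMV internal-marker background readout in transiently transfected HepG2 cells bearing cis-regulated reporter units. Reporter mRNA is measured 24 h after dosing by RT-PCR and capillary electrophoresis, with bidirectional fitting against DMSO.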

Assay [5] in a line: ATG_DR4_LXR_CIS: Attagene CIS-FACTORIAL HepG2 Assay for human Liver X Receptor (LXR), DR4 submotif (AID 2282929). To be noted: HepG2 Attagene DR4 cis-reporter, mRNA transcription; actives raise or lower the signal. The method in brief:
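Cells were transfected with multiple reporter transcription units, exposed to chemicals for 24 hours, then lysed for RNA. Reporter mRNA induction was measured by RT-PCR with capillary electrophoresis detection and fitted in both directions relative to DMSO.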

Assay [6] addresses Aryl hydrocarbon receptor (Homo sapiens) (UniProt P35869). Put plainly: ATG_Ahr_CIS: Attagene CIS-FACTORIAL HepG2 Assay for human Aryl Hydrocarbon Receptor (Ahr) (AID 2282930). The conditions noted are these: HepG2 AhR cis-factorial reporter transcription; actives raise or lower the signal. The method in brief: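 HepG2 cells transiently transfected with cis-element-driven multiplexed reporter transcription units; endogenous transcription factor activity measured as reporter mRNA 24 h after dosing. RT-PCR, 6-FAM labelling, HpaI digestion, capillary electrophoresis; bidirectional fitting versus DMSO baseline.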

A short description of assay [7]: ATG_AP_1_CIS: Attagene CIS-FACTORIAL HepG2 Assay for human Activator Protein 1 (AP-1) (AID 2282931). The conditions noted are these: HepG2 Attagene cis-factorial AP-1 reporter mRNA; actives raise or lower the signal. In outline: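 Endogenous transcription-factor activity in human HepG2 liver cells is read through a cis-promoter reporter transcript, sampled 24 h after dosing. Detection uses RT-PCR with capillary electrophoresis; values come from bidirectional fitting relative to DMSO.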

Assay [8] can be described thus: ATG_AP_2_CIS: Attagene CIS-FACTORIAL HepG2 Assay for human Activator Protein 2 (AP-2) (AID 2282932). To be noted: HepG2 AP-2 cis-reporter, Attagene transcription factor profiling; actives raise or lower the signal. In outline: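 HepG2 cells were transiently transfected with multiple cis-promoter reporter transcription units and dosed for 24 h. Reporter mRNA was measured by RT-PCR with capillary electrophoresis fluorescence; bidirectional fits relative to DMSO baseline.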

Assay [9] is described as follows: ATG_BRE_CIS: Attagene CIS-FACTORIAL HepG2 Assay for human Bone Morphogenetic Protein (BMP) Response Element (BRE) (AID 2282933). To be noted: HepG2 BMP response element reporter, Attagene transcription factor profiling; actives raise or lower the signal. The method in brief:
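After a 24 h chemical treatment, transiently transfected HepG2 cells were lysed for RNA; reporter transcripts were quantified by fluorescent RT-PCR and capillary electrophoresis, normalised to DMSO.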

Assay [10] concerns the target Retinoic acid receptor alpha (Homo sapiens) (UniProt P10276). As to the kind of experiment: ATG_DR5_RAR_CIS: Attagene CIS-FACTORIAL HepG2 Assay for human Retinoic Acid Receptor Alpha (RARE), DR5 submotif (AID 2282934).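 For AC50: reporter responds to endogenous RAR alpha beta and gamma in HepG2 not RARA alone.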 The conditions noted are these: HepG2 Attagene cis-factorial RARE DR5 reporter, mRNA; actives raise or lower the signal. The method in brief:
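HepG2 cells transiently transfected with multiplexed reporter units under cis (DR5 RARE) promoters, so endogenous transcription factor activity is measured. After 24 h compound exposure, reporter mRNA is quantified by RT-PCR with fluorescent labelling and capillary electrophoresis; bidirectional fitting versus DMSO.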

Assay [11] deals with Transcription factor E2F1 (Homo sapiens) (UniProt Q01094). Put plainly: ATG_E2F_CIS: Attagene CIS-FACTORIAL HepG2 Assay for human E2F Transcription Factor 1 (AID 2282935). The conditions noted are these: HepG2 Attagene cis-reporter, E2F reporter RNA transcripts; actives raise or lower the signal. The method in brief:
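HepG2 cells transiently transfected with multiplexed cis-element reporter units, dosed for 24 h. Reporter mRNA measured by RT-PCR, 6-FAM primer-extension labeling, HpaI digestion and capillary electrophoresis; bidirectional fit versus DMSO baseline.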

Assay [12] in a line: ATG_E_Box_CIS: Attagene CIS-FACTORIAL HepG2 Assay for human Enhancer Box (E-box) (AID 2282936). The conditions noted are these: HepG2 E-box cis-reporter transcription, actives raise or lower the signal. The method in brief: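 HepG2 cells transiently transfected with multiplexed cis-element reporter units sensing endogenous transcription factor activity; 24 h compound exposure. Reporter mRNA measured by RT-PCR, 6-FAM primer extension, HpaI digestion and capillary electrophoresis; bidirectional fit versus DMSO.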

Assay [13] is described as follows: ATG_M_61_CIS: Attagene CIS-FACTORIAL HepG2 Assay for M61 Transcription Factor (Internal Marker) (AID 2282937). The conditions noted are these: HepG2 Attagene CIS-FACTORIAL M61 internal marker reporter; actives raise or lower the signal. In outline: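 Cells were transfected with reporter units under cis-regulatory promoters, treated with chemicals for 24 h, then lysed for RNA. Reporter transcripts were quantified by RT-PCR and capillary electrophoresis, and activity was fitted bidirectionally against DMSO.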

A short description of assay [14]: ATG_EGR_CIS: Attagene CIS-FACTORIAL HepG2 Assay for human Early Growth Response 1 (EGR1) (AID 2282938). The conditions noted are these: HepG2 Attagene CIS-FACTORIAL EGR reporter mRNA; actives raise or lower the signal. In outline:
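Endogenous TF activity in HepG2 liver cells was gauged through cis-promoter reporter constructs transiently transfected. After 24 h dosing, reporter mRNA was quantified by RT-PCR and capillary electrophoresis, and curves fitted in both directions versus DMSO.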

Assay [15] in a line: ATG_M_19_CIS: Attagene CIS-FACTORIAL HepG2 Assay for M19 Transcription Factor (Internal Marker) (AID 2282939). The conditions noted are these: HepG2 Attagene CIS-FACTORIAL M19 internal marker reporter; actives raise or lower the signal. In outline:
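In this multiplexed cell assay, transiently transfected HepG2 reporter units report endogenous transcription-factor activity; after 24 hours of treatment, labelled reporter cDNA fragments are quantified by capillary electrophoresis and fitted bidirectionally against DMSO.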

Assay [16] can be described thus: ATG_ERE_CIS: Attagene CIS-FACTORIAL HepG2 Assay for Estrogen Response Element (ERE) (AID 2282940). To be noted: HepG2 ERE cis-reporter, Attagene RNA transcript; actives raise or lower the signal. The method in brief:
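Measuring endogenous transcription factor output, the assay doses transfected HepG2 cells for 24 hours and quantifies reporter transcripts by fluorescent RT-PCR and capillary electrophoresis, with DMSO as baseline.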

The nature of assay [17]: ATG_Ets_CIS: Attagene CIS-FACTORIAL HepG2 Assay for human Erythroblast Transformation Specific (ETS) (AID 2282941). To be noted: HepG2 ETS cis-reporter transcription, actives raise or lower the signal. The method in brief:
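HepG2 cells transfected with multiple cis-regulated reporter units measuring endogenous ETS-driven transcription, 24 h after dosing. Reporter mRNA quantified by RT-PCR with capillary electrophoresis; bidirectional fit relative to DMSO.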

The target in assay [18] is Hepatocyte nuclear factor 3-beta (Homo sapiens) (UniProt Q9Y261). As to the kind of experiment: ATG_FoxA2_CIS: Attagene CIS-FACTORIAL HepG2 Assay for human Forkhead box A2 (FOXA2) (AID 2282942). To be noted: HepG2 cis-reporter transcription factor activity, 24 h; actives raise or lower the signal. The method in brief: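 Endogenous transcription factor activity was read in HepG2 cells carrying transiently transfected cis-promoter reporter units. After 24 h dosing, reporter mRNA was quantified by RT-PCR and capillary electrophoresis, and values fitted bidirectionally versus DMSO.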

Assay [19] is described as follows: ATG_GATA_CIS: Attagene CIS-FACTORIAL HepG2 Assay for human GATA Binding Protein (AID 2282944). The conditions noted are these: HepG2 GATA cis-element reporter, Attagene multiplex mRNA; actives raise or lower the signal. The method in brief:
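Measures endogenous transcription factor-driven reporter mRNA in HepG2 cells transiently carrying cis-regulated constructs. 24 h dosing; RNA via oligo(dT) reverse transcription, PCR, HpaI digestion, capillary electrophoresis; fitted relative to DMSO.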

A short description of assay [20]: ATG_FoxO_CIS: Attagene CIS-FACTORIAL HepG2 Assay for human Forkhead box O (FoxO) (AID 2282943). To be noted: HepG2 Attagene cis-reporter, FoxO element, mRNA; actives raise or lower the signal. In outline:
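HepG2 cells transiently transfected with cis-promoter-driven multiple reporter transcription units; 24 h after chemical dosing, reporter mRNA quantified by RT-PCR, fluorescent primer extension, HpaI digestion and capillary electrophoresis. Bidirectional fitting versus DMSO baseline.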

Where “and” joins values, the source holds several entries; their conditions need not be identical. Identical values can stand only once. More than one record can exist for a structure, and the calls need not agree. Calls of active or inactive are those of the source. Rule for the calls: active = hit-call score of the fitted dose curve at least 0.9, where 1 is the maximum; inactive = score below 0.9.

Sequence of Hepatocyte nuclear factor 3-beta (Homo sapiens) (Q9Y261 whole entry, looked up): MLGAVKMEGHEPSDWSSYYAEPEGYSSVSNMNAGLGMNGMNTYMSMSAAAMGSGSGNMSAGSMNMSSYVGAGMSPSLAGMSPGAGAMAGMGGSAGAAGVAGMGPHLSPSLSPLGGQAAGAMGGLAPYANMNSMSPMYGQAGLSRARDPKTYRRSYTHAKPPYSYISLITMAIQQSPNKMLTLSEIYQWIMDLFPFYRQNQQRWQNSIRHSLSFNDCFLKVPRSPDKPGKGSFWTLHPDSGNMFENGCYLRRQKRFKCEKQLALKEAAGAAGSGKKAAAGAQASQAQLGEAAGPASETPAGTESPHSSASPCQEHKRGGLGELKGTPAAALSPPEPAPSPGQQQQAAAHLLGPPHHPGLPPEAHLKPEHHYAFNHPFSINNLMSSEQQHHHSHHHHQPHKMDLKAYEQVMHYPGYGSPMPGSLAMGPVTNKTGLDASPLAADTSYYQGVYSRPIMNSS
Sequence of Aryl hydrocarbon receptor (Homo sapiens) (P35869 whole entry, looked up): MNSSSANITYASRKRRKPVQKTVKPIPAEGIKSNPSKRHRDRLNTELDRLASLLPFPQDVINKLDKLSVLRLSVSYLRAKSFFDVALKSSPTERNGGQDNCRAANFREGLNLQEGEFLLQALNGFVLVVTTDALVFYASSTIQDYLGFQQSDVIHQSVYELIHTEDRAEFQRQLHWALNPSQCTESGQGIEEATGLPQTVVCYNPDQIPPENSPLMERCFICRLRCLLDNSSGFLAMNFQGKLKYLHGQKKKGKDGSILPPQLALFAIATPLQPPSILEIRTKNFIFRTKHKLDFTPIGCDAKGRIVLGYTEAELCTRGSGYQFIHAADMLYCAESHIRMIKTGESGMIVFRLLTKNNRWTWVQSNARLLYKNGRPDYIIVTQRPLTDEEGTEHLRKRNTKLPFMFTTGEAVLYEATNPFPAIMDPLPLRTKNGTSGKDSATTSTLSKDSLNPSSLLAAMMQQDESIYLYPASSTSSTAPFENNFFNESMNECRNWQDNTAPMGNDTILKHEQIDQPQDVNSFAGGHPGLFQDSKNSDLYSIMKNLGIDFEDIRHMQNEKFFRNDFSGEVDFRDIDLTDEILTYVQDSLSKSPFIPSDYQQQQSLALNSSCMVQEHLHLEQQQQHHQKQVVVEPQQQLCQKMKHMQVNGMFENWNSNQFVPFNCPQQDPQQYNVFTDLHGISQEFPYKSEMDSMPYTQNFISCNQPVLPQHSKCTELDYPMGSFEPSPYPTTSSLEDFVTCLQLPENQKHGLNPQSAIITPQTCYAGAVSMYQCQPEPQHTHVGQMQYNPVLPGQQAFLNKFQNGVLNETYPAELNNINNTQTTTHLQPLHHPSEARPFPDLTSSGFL
Sequence of Retinoic acid receptor alpha (Homo sapiens) (P10276 whole entry, looked up): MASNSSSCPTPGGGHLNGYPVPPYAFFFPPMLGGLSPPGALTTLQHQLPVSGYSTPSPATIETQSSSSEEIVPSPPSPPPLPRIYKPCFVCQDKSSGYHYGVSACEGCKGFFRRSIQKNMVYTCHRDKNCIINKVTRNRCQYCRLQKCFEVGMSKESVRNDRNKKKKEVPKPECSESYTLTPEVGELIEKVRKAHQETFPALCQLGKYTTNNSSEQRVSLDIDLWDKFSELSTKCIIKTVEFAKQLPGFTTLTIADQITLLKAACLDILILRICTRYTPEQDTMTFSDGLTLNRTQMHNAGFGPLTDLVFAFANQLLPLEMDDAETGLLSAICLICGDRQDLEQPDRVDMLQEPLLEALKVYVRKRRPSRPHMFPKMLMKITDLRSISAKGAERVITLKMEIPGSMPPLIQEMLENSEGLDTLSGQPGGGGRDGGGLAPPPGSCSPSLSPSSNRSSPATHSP
Sequence of CCAAT/enhancer-binding protein beta (Homo sapiens) (P17676 whole entry, looked up): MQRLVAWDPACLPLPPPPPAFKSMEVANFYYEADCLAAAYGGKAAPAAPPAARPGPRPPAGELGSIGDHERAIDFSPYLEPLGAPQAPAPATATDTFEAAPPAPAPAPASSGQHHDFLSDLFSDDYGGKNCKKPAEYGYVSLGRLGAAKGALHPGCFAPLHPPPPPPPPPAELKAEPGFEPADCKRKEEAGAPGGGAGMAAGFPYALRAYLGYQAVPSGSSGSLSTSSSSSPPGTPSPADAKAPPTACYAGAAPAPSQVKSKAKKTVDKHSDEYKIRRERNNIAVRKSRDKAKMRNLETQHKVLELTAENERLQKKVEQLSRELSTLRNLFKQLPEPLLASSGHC
Sequence of Transcription factor E2F1 (Homo sapiens) (Q01094 whole entry, looked up): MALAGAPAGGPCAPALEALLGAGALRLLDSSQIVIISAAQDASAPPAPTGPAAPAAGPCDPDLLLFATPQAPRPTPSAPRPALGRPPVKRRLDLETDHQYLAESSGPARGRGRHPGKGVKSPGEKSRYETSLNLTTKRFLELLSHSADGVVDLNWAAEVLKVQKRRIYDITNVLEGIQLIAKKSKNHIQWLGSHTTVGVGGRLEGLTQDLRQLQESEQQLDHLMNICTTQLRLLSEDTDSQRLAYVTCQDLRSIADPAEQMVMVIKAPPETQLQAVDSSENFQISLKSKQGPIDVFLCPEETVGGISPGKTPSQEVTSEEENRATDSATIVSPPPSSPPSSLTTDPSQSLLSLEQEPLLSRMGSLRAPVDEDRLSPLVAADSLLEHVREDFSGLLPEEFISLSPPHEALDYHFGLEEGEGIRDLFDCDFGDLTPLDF

As for `CCOP(=S)(OCC)SCn1c(=O)oc2cc(Cl)ccc21`, the molecule was called inactive in assay [1], in assay [6], in assay [7], in assay [8], in [11] and in assay [12]. For the same molecule, the molecule was called inactive in assay [13], in assay [14], in assay [15], in [16], in [18] and in assay [19]. Also, the AC50 in [2] is 9.92 µM (active); in [3], 12.9 µM (active); in assay [4] it was 26.4 µM (active); in assay [5] it was 80.8 µM (active); in assay [9], 50 µM (active); in assay [10] it was 12.7 µM (active). For the same molecule, in [17], the AC50 is 50 µM (active).

As to `COc1nc(C)nc(NC(=O)NS(=O)(=O)c2ccccc2Cl)n1`, the outcome in [1], in assay [2], in assay [3], in assay [4], in assay [5] and in assay [6] was inactive. For the same molecule, the molecule was classed as inactive in [7], in [8], in assay [9], in assay [10], in [11] and in assay [12]. Moreover, the result in assay [13], in assay [14], in assay [15], in assay [16], in assay [17] and in assay [18] was inactive. The call in [20] and in assay [19] was inactive.

Turning to `CCCC1COC(Cn2cncn2)(c2ccc(Cl)cc2Cl)O1` (centres undefined), the molecule was classed as inactive in assay [1], in [2], in assay [3], in assay [4], in assay [5] and in assay [6]. In addition, the result in assay [8], in assay [9], in assay [10], in assay [11], in assay [12] and in [13] was inactive. The outcome in assay [14], in assay [15], in assay [16], in [17], in assay [18] and in assay [19] was inactive. Also, the AC50 in assay [4] is 50 µM (active); in assay [6], 25 µM (active); in assay [9], 29.7 µM (active); in [10] it was 6.97 µM (active); in assay [11], 85.1 µM (active); in assay [16], 1.71 µM (active). Besides, in assay [17], the AC50 was 58 µM (active).

Consider `CCCN(CCC)c1c([N+](=O)[O-])cc(S(N)(=O)=O)cc1[N+](=O)[O-]`, for which the molecule was called inactive in assay [1], in assay [2], in [3], in assay [4], in [5] and in [6]. Also, the molecule was classed as inactive in assay [7], in assay [8], in assay [9], in assay [10], in assay [11] and in [12]. Besides, the molecule was called inactive in [13], in [14], in assay [15], in assay [16], in [17] and in [18]. The molecule was classed as inactive in assay [19]. For the same molecule, the AC50 is 4.79 µM (active) and 11.1 µM (active) in assay [5]; 1.22 µM (active) and 1.19 µM (active) in [10].

`CC1COC(Cn2cncn2)(c2ccc(Oc3ccc(Cl)cc3)cc2Cl)O1` (centres undefined): the call in assay [1], in assay [4], in [5], in [6], in assay [8] and in [10] was inactive. Besides, the result in assay [11], in assay [12], in assay [13], in assay [14], in assay [15] and in [17] was inactive. Besides, the molecule was classed as inactive in [18] and in assay [19]. The AC50 is 1.6 µM (active) in assay [2]; 0.829 µM (active) in [3]; 4.29 µM (active) in [7]; 1.71 µM (active) in assay [9]; 0.245 µM (active) in [16].

These data come from PubChem BioAssay (EPA / NIEHS).
